From the supplement of paper PMC10849652
Targets with a hit are over-represented here; the source holds about 8,800 in all. About 0.5% of all pairs of compound and target were hits.

Compound: NC1(c2ccc(-c3nc4ccn5c(=O)[nH]nc5c4cc3-c3ccccc3)cc2)CCC1
Assay: log2 fold change, soluble protein after heating vs DMSO (PISA); higher = thermal stabilisation; K562 lysate, 10 uM; active = over 0.2 and 3.5 SD of the protein, either way, in both replicates (recomputed)
Outline: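 Thermal stability, expressed as log-two fold change relative to solvent controls, is given from duplicates. Crude K562 extract in PBS pH 7.4 with 1 mM MgCl2, at 1 mg/mL protein, was treated with 10 μM compound for 30 min and heated in aliquots for 3 min across 48°C-58°C. After pooling, adjustment to 0.5% NP-40 at 4°C and centrifugation at 21,000xg for 90 min, supernatant protein was measured by TMTpro 16plex LC-MS/MS with channel sums equalised.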

Chain of UniProt O95793 (O95793 whole entry, looked up): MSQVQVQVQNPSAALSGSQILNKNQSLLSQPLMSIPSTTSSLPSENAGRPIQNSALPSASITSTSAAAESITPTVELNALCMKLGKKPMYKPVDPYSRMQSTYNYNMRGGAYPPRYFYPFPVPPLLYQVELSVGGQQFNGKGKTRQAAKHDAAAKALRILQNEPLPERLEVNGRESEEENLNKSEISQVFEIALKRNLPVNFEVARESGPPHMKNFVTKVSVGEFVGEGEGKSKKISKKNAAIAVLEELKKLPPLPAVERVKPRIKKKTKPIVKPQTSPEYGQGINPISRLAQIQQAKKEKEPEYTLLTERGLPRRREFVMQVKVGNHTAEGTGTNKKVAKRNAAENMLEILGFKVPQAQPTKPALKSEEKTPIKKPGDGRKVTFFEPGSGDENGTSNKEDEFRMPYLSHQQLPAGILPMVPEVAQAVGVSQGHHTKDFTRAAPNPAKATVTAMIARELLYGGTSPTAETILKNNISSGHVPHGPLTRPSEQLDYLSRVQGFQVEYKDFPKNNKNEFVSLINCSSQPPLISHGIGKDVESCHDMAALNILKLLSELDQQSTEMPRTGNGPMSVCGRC
Chain of UniProt O95391 (O95391 whole entry, looked up): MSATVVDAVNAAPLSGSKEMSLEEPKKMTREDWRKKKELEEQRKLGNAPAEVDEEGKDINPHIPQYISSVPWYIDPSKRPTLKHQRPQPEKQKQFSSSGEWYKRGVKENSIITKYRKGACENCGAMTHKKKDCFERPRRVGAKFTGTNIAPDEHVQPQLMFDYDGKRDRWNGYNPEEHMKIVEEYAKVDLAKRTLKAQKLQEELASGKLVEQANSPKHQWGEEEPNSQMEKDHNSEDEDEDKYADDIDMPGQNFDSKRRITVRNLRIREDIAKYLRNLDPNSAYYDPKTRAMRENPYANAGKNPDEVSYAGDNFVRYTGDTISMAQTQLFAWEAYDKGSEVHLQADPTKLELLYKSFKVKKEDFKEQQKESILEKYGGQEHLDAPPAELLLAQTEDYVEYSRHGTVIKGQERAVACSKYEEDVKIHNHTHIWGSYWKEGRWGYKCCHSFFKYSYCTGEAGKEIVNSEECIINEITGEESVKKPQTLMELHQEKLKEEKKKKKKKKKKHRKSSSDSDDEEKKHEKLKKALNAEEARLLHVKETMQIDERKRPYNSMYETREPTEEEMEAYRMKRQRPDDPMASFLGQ
Chain of UniProt Q9NP59 (Q9NP59 whole entry, looked up): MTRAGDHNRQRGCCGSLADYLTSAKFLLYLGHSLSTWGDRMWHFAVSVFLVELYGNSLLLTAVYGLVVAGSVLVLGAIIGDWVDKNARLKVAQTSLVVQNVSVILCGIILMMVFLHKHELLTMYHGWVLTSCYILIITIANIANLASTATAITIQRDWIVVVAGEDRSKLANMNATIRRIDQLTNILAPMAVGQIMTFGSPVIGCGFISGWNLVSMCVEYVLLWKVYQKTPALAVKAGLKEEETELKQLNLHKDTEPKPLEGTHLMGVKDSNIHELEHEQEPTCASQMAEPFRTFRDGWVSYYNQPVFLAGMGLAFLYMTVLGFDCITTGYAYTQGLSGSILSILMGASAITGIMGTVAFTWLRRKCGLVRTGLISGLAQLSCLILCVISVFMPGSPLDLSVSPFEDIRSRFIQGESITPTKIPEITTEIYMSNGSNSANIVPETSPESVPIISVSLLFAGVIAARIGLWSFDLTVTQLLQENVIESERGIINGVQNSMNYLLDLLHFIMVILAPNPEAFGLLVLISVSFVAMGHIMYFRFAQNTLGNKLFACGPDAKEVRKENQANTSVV
Chain of UniProt O60906 (O60906 whole entry, looked up): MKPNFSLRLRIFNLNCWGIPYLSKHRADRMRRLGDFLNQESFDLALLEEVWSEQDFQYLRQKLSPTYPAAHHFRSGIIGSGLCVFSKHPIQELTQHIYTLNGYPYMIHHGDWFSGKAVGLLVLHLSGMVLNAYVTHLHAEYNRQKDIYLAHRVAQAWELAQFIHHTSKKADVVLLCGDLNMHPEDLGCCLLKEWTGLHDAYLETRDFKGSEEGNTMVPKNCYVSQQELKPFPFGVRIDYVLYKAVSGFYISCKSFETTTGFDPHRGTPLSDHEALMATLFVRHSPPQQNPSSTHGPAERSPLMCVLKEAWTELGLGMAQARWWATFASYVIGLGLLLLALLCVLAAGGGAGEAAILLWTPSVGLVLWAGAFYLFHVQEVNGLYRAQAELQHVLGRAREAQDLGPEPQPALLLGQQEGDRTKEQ
Chain of UniProt P51532 (P51532 whole entry, looked up): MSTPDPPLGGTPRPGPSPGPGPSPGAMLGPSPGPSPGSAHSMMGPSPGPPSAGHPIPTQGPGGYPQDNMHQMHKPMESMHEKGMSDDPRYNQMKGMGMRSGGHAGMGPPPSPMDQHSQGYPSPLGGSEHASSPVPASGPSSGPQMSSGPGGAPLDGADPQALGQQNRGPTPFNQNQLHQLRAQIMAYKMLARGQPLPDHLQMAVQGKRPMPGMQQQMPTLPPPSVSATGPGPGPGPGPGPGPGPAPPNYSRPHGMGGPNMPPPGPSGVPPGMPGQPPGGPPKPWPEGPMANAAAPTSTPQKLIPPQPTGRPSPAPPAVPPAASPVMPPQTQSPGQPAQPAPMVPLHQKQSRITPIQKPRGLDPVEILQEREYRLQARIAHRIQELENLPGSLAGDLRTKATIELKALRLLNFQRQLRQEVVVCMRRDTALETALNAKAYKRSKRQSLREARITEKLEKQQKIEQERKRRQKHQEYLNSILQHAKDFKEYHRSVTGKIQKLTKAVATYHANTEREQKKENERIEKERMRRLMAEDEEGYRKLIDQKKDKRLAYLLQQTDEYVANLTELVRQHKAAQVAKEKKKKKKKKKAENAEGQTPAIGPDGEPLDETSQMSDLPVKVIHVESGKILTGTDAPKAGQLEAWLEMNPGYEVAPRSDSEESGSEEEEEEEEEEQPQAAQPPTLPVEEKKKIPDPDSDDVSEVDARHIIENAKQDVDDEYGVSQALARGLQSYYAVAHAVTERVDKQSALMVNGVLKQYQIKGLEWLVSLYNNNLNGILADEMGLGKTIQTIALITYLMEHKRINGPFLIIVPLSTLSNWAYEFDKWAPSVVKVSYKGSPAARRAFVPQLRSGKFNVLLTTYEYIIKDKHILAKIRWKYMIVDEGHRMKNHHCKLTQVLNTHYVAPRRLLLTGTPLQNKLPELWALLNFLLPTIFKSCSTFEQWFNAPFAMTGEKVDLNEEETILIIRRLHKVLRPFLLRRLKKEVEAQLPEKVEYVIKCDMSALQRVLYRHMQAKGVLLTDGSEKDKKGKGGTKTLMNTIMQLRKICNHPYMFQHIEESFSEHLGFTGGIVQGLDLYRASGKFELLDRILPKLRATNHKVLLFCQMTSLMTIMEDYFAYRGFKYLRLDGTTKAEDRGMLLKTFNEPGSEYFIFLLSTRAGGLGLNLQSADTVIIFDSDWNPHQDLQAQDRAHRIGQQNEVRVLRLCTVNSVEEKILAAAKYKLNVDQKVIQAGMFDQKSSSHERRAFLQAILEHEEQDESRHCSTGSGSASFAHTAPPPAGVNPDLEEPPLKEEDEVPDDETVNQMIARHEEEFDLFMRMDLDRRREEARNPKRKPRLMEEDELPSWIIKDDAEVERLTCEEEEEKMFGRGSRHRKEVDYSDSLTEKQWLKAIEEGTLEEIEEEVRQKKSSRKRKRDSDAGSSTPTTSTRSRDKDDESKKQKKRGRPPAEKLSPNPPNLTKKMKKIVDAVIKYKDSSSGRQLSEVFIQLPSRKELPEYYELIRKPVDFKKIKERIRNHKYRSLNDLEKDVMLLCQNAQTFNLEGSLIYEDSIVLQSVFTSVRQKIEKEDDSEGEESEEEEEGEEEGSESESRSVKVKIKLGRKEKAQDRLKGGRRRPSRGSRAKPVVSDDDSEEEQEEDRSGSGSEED
Chain of UniProt P12931 (P12931 whole entry, looked up): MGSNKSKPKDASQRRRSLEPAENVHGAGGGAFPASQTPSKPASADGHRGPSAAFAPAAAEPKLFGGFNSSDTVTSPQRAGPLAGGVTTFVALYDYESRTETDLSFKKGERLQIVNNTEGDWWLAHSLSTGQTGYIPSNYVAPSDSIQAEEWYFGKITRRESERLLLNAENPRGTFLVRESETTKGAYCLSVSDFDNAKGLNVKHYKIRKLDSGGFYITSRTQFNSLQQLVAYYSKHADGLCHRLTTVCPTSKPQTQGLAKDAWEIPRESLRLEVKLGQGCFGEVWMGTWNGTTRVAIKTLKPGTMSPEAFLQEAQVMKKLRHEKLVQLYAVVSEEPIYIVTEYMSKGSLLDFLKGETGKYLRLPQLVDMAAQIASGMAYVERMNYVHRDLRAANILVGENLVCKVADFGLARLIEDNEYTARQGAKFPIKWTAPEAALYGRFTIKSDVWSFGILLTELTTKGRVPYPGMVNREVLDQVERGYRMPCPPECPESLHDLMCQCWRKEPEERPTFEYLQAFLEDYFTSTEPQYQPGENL
Chain of UniProt Q13487 (Q13487 whole entry, looked up): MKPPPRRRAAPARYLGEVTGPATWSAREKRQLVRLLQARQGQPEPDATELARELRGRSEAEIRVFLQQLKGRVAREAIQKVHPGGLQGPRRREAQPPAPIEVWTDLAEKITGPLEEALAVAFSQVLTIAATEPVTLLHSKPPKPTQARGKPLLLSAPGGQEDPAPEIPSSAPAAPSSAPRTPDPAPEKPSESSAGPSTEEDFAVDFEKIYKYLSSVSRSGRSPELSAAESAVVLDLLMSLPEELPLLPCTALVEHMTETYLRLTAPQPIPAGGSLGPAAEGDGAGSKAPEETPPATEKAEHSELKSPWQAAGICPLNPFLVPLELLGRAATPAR
Chain of UniProt Q9Y2D2 (Q9Y2D2 whole entry, looked up): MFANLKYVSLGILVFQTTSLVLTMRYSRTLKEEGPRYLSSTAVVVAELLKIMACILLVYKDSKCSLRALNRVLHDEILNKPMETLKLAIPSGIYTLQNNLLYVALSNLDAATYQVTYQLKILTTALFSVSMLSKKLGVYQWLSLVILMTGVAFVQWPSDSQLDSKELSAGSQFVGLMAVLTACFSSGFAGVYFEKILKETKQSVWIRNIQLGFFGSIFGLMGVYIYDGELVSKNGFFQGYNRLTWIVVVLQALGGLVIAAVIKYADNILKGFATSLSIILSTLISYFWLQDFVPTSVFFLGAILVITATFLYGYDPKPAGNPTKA

log2 fold change, inactive:
SNRPD2 (UniProt K7EJB5) 0, SNAPC2 (UniProt Q13487) 0, STAR (UniProt P49675) -0.146, SLC12A6 isoform 2 (UniProt Q9UHW9) 0.039, SMARCA4 isoform 4 (UniProt P51532) 0.05, SLC41A1 (UniProt Q8IVJ1) 0.055, SSX5 isoform 2 (UniProt O60225) 0.15, STAU1 isoform 3 (UniProt O95793) -0.047, SYK (UniProt P43405) -0.064, SRC isoform 2 (UniProt P12931) 0.012, SKP2 (UniProt Q13309) -0.044, SLU7 (UniProt O95391) 0.016, SZT2 (UniProt Q5T011) -0.046, SLC40A1 (UniProt Q9NP59) -0.185, SLC25A36 (UniProt Q96CQ1) -0.031, STK38L (UniProt Q9Y2H1) -0.046, SMPD2 (UniProt O60906) 0.069, SLC39A13 (UniProt Q96H72) -0.018, SLC35A3 isoform 2 (UniProt Q9Y2D2) 0.056, SNAP23 isoform 2 (UniProt O00161) -0.116, SHB (UniProt Q15464) -0.01, STK17B (UniProt O94768) -0.021
